Among the data in PubChem BioAssay (EPA / NIEHS) are outcome and AC50 values, retold here.

A short description of experiment [1]: CCTE_Harrill_HTTr_Viability_MCF7: CCTE's 6-hour Cell Viability Assessment for the High-Throughput Transcriptomics (HTTr) Platform, in MCF-7 cells cultured in DMEM + 10% fetal bovine serum, Harrill Lab (AID 2284010). The procedure, abridged:
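Cells were dosed with chemicals in an eight-point dilution series, imaged 6 hours later for propidium iodide uptake, and the endpoint was analyzed by bidirectional fitting against DMSO as negative control.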

The nature of experiment [2]: CCTE_Harrill_HTTr_Apoptosis_MCF7: CCTE's 6-hour Apoptosis Assessment for the High-Throughput Transcriptomics (HTTr) Platform, in MCF-7 cells cultured in DMEM + 10% fetal bovine serum, Harrill Lab (AID 2284011). The procedure, abridged: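 High-content imaging of CellEvent Caspase 3/7 Green signal follows a six-hour exposure, with eight concentrations per chemical. MCF-7 cells grown in DMEM plus 10% fetal bovine serum; activity fitted in both directions against DMSO.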

Experiment [3] in a line: CCTE_Harrill_HTTr_CellCount_MCF7: CCTE's Cell Proliferation Assessment for the High-Throughput Transcriptomics (HTTr) Platform, Harrill Lab (AID 2284012; active = hit-call score of the fitted dose curve at least 0.9, where 1 is the maximum;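 note: cells exposed to compound for six hours; intended direction is loss of nuclei count meaning fewer cells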). The procedure, abridged: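 Chemicals in eight-point dilution series are added to MCF-7 cells for six hours, nuclei are stained with Hoechst and imaged, and per-well nuclei counts are fitted in both directions relative to DMSO controls.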

Results filed as inconclusive are left out. The source made the active and inactive calls. Rule for the calls, unless noted: active = hit-call score of the fitted dose curve at least 0.9, where 1 is the maximum; inactive = score below 0.9.

`N[C@@H](Cc1cc(I)c(Oc2cc(I)c(O)c(I)c2)c(I)c1)C(=O)O`: the outcome in experiment [1], in experiment [2] and in experiment [3] was inactive.

For the compound `O=c1c(O)c(-c2ccc(O)cc2)oc2cc(O)cc(O)c12`, the result in experiment [1], in experiment [2] and in experiment [3] was inactive.

As for `Cc1[nH]c(=O)c(C#N)cc1-c1ccncc1`, the result in experiment [1], in experiment [2] and in experiment [3] was inactive.

Consider `CS(=O)(=O)c1ccc(C2=C(c3ccccc3)C(=O)OC2)cc1`, for which the result in experiment [1], in experiment [2] and in experiment [3] was inactive.

`CN1C(=O)c2ccccc2C1=O`: the result in experiment [1], in experiment [2] and in experiment [3] was inactive.

In the case of `CC(=O)Nc1ccc(C(=O)CCl)cc1`, the result in experiment [1], in experiment [2] and in experiment [3] was inactive.

For `O=C(O)CCCCCCCCCCCC(=O)O`, the result in experiment [1], in experiment [2] and in experiment [3] was inactive.

Regarding `CCc1ccc(O)cc1`, the result in experiment [1], in experiment [2] and in experiment [3] was inactive.

In general, AC50 refers to the concentration giving half of the maximal activity seen. On to `COc1ccc(CCN2CCC(Nc3nc4ccccc4n3Cc3ccc(F)cc3)CC2)cc1`, for which the AC50 in experiment [1] is 76.2 µM (active); in experiment [3], 79.2 µM (active). The outcome in experiment [2] was inactive.

On to `COc1ccc(COC(C)=O)cc1`, for which the outcome in experiment [1], in experiment [2] and in experiment [3] was inactive.

As to `C[C@H]1C[C@@H](O)CC(C)(C)C1`, the result in experiment [1], in experiment [2] and in experiment [3] was inactive.

Take `c1ccc(Oc2ccccc2)cc1`: the result in experiment [1], in experiment [2] and in experiment [3] was inactive.

For `CC(C)C[C@H](NC(=O)OCC1c2ccccc2-c2ccccc21)C(=O)O`, the outcome in experiment [1], in experiment [2] and in experiment [3] was inactive.

Turning to `CC(C)(C)CC(C)(C)c1ccc(OCCOCC[N+](C)(C)Cc2ccccc2)cc1`, the result in experiment [1], in experiment [2] and in experiment [3] was inactive.

Regarding `O=CCc1ccccc1`, the result in experiment [1], in experiment [2] and in experiment [3] was inactive.

For `Nc1ccn([C@H]2CS[C@@H](CO)O2)c(=O)n1`, the result in experiment [1], in experiment [2] and in experiment [3] was inactive.

As for `CCC1(c2ccccc2)C(=O)NCNC1=O`, the result in experiment [1], in experiment [2] and in experiment [3] was inactive.

On to `O=C(O)c1ccc(O)cc1`, for which the result in experiment [1], in experiment [2] and in experiment [3] was inactive.

For `O=c1[nH]c(=O)c2cn[nH]c2[nH]1`, the outcome in experiment [1], in experiment [2] and in experiment [3] was inactive.

`CC1CCC(C(C)C)C(O)C1` (centres undefined): the outcome in experiment [1], in experiment [2] and in experiment [3] was inactive.

Consider `CS(=O)(=O)OCCCCOS(C)(=O)=O`, for which the result in experiment [1], in experiment [2] and in experiment [3] was inactive.

Regarding `O=C(O)c1cccnc1C(=O)O`, the outcome in experiment [1], in experiment [2] and in experiment [3] was inactive.

Take `C[C@H]1O[C@@H](O[C@H]2[C@@H](O)C[C@H](O[C@H]3[C@@H](O)C[C@H](O[C@H]4CC[C@@]5(C)[C@H](CC[C@@H]6[C@@H]5C[C@@H](O)[C@]5(C)[C@@H](C7=CC(=O)OC7)CC[C@]65O)C4)O[C@@H]3C)O[C@@H]2C)C[C@H](O)[C@@H]1O`: the result in experiment [1], in experiment [2] and in experiment [3] was inactive.

As for `[O-]n1ccccc1=S.[O-]n1ccccc1=S.[Zn+2]`, the outcome in experiment [1] and in experiment [2] was inactive. Besides, the AC50 in experiment [3] was 50 µM (active).

Take `CS(=O)(=O)c1ccc(Cl)cc1`: the outcome in experiment [1], in experiment [2] and in experiment [3] was inactive.

Take `CN(C)CCOC(C)(c1ccccc1)c1ccccn1` (centres undefined): the outcome in experiment [1], in experiment [2] and in experiment [3] was inactive.

`Cc1ccc(N)c(S(=O)(=O)O)c1`: the outcome in experiment [1] and in experiment [3] was inactive.

On to `C=C(C)[C@H]1CC=C(C)C(=O)C1`, for which the result in experiment [1] and in experiment [3] was inactive.

As to `OC[C@H]1O[C@@H](Oc2ccc(O)cc2)[C@H](O)[C@@H](O)[C@@H]1O`, the result in experiment [1], in experiment [2] and in experiment [3] was inactive.

On to `Clc1cc(Cl)c(-c2c(Cl)c(Cl)cc(Cl)c2Cl)cc1Cl`, for which the outcome in experiment [1], in experiment [2] and in experiment [3] was inactive.

In the case of `CCOC(=O)[C@@H](C)Oc1ccc(Oc2nc3ccc(Cl)cc3o2)cc1`, the result in experiment [1] and in experiment [3] was inactive.

Consider `CCCCCc1ccco1`, for which the outcome in experiment [1] and in experiment [3] was inactive.

As to `ON=C1CCCCC1`, the outcome in experiment [1] and in experiment [3] was inactive.

Regarding `CCCCCCOC(=O)CCC`, the result in experiment [1] and in experiment [3] was inactive.

`C1=CC2C3C=CC(C3)C2C1` (centres undefined): the outcome in experiment [1] and in experiment [3] was inactive.

For `CC(C)(CO)[C@@H](O)C(=O)NCCC(=O)O`, the outcome in experiment [1] and in experiment [3] was inactive.

On to `CC(=O)CC(=O)Nc1ccccc1`, for which the result in experiment [1] and in experiment [3] was inactive.

Regarding `CC(C)(C)C1=CC(=O)C(C(C)(C)C)=CC1=O`, the result in experiment [1] and in experiment [3] was inactive.

With `CCCCCCCCCC(=O)OC`, the result in experiment [1] and in experiment [3] was inactive.

Take `CC(C)c1ccccc1O`: the result in experiment [1] and in experiment [3] was inactive.

As for `CC(=O)C1(C)CC2=C(CCCC2(C)C)CC1C` (centres undefined), the outcome in experiment [1], in experiment [2] and in experiment [3] was inactive.

As to `Clc1ccc(C(c2ccccc2Cl)C(Cl)Cl)cc1` (centres undefined), the result in experiment [1] and in experiment [3] was inactive.

Take `CCCCC1(COC(=O)CCC(=O)O)C(=O)N(c2ccccc2)N(c2ccccc2)C1=O`: the outcome in experiment [1] and in experiment [3] was inactive.

`O=C1c2ccccc2C(=O)c2c(O)ccc(O)c21`: the outcome in experiment [1] and in experiment [3] was inactive.

As for `Cc1ccc(-c2ccccc2)cc1`, the result in experiment [1] and in experiment [3] was inactive.

Turning to `C[C@@H]1CCN(C(=O)[C@H](CCCN=C(N)N)NS(=O)(=O)c2cccc3c2NC[C@H](C)C3)[C@@H](C(=O)O)C1`, the result in experiment [1] and in experiment [3] was inactive.

For the compound `O=[N+]([O-])c1cccc(Cl)c1`, the result in experiment [1] and in experiment [3] was inactive.

Turning to `OCCc1ccccc1`, the result in experiment [1] and in experiment [3] was inactive.

As to `C=C1CC[C@H](O)C/C1=C/C=C1\CCC[C@]2(C)[C@@H]([C@H](C)/C=C/[C@H](C)C(C)C)CC[C@@H]12`, the outcome in experiment [1] and in experiment [3] was inactive.

On to `COC(=O)Nc1ccc(Cl)c(Cl)c1`, for which the result in experiment [1] and in experiment [3] was inactive.

With `c1ccc(CCc2ccccc2)cc1`, the outcome in experiment [1] and in experiment [3] was inactive.

Take `CC(C)CCCCCCCCCCCCCCC(=O)O`: the result in experiment [1] and in experiment [3] was inactive.

With `CCCC(=O)OCCc1ccccc1`, the outcome in experiment [1], in experiment [2] and in experiment [3] was inactive.

Take `CC1(C)COCN1`: the outcome in experiment [1], in experiment [2] and in experiment [3] was inactive.
